# Measurements taken from ChEMBL document CHEMBL3988442, “University of Dundee, Small-Polar-MMV Screening Library” (2021).
# Hit rate of the full screen: of about 66,000 compounds, about 960 (1.5%) showed an effect of 50% or more. What follows is part of a selection rich in strong results, with near analogues and random picks from the rest.
# System: Trypanosoma brucei
# Experiment: Trypanosoma brucei 72 hour study
# Format: functional, organism-based
# Parameters: scale not given: in the data most compounds retested in dose-response had high values
smiles,measurement,setting,value
c1ccc(-c2cccc(N3CCC(NCCc4cscn4)CC3)c2)cc1,Percent Effect,"30.3 µM, […]",99.95%
CC(C)CC(C)NC1CCN(c2cccc(-c3cscn3)c2)CC1 (stereo not drawn),Percent Effect,"30 µM, 30.03 µM",-3.57%
CN(C)CCCN(C)C1CCN(c2cccc(-c3cscn3)c2)CC1,Percent Effect,"30.3 µM, […]",17.15%
c1cc(-c2cscn2)cc(N2CCC(NCCc3cccs3)CC2)c1,Percent Effect,"30.3 µM, […]",64.97%
O=C1CCCN1c1cccc(N2CCC(NCCc3cscn3)CC2)c1,Percent Effect,"30.3 µM, […]",6.374%
CN(Cc1nccs1)C1CCN(c2cccc(-c3cscn3)c2)CC1,Percent Effect,"30.3 µM, […]",-33.72%
CC1(c2ccc(Br)cc2)CC(=O)N(CC(N)=O)C1=O (stereo not drawn),Percent Effect,"30.3 µM, […]",-17.28%
Cn1cc(C(=O)CC2CCCN2C(=O)c2cccc3ncccc23)cn1 (stereo not drawn),Percent Effect,"30.3 µM, […]",-17.51%
Cc1ccc(C(=O)NCCC2CN(C3CCCC3)CCO2)c(C)c1 (stereo not drawn),Percent Effect,"30 µM, 30.03 µM",0.3212%
O=C(c1cc2c(Cl)cccc2[nH]1)N1CCN(CCc2ccccn2)CC1,Percent Effect,"30 µM, 30.03 µM",6.57%
CCOC(=O)c1ccc(S(=O)(=O)NCc2cccnc2N(C)C)cc1,Percent Effect,10 µM,-42.9%
Cc1ccc(CCC(=O)N(C)CCN2CCOCC2)c(C)c1,Percent Effect,"30 µM, 30.03 µM",15.97%
CCOc1nnc(CN2CCCC(c3nc4ccccc4[nH]3)C2)s1 (stereo not drawn),Percent Effect,"30 µM, 30.03 µM",-9.691%
CCOc1ccc(CN2CCCC(c3cc4ncccc4[nH]3)C2)cc1 (stereo not drawn),Percent Effect,"30.3 µM, […]",100.2%
CC(=O)Nc1ccc(CN2CCCC(c3cc4ncccc4[nH]3)C2)cc1 (stereo not drawn),Percent Effect,"30.3 µM, […]",8.67%
Fc1ccc(CN2CCCC(c3cc4ncccc4[nH]3)C2)cc1 (stereo not drawn),Percent Effect,"30.3 µM, […]",55.67%
Cl.Cn1nc(C2CCCN(Cc3ccc(F)cc3)C2)c2nccnc21 (stereo not drawn),Percent Effect,"30.3 µM, […]",4.536%
CCOc1ccc(CN2CCN(C(=O)c3cc(C4CC4)[nH]n3)CC2)cc1,Percent Effect,"30.3 µM, […]",-13.15%
same,Percent Effect,"10 mM, 10 mM as filed; unlikely as a test dose",-41.12%
O=S(=O)(C1CC1)N1Cc2nccn2CC(Cn2cncn2)C1 (stereo not drawn),Percent Effect,"30.3 µM, […]",-41.46%
CC1c2ncc(CN3CCN(C)CC3)n2CCN1Cc1ccc(F)cc1.O=C(O)C(F)(F)F.O=C(O)C(F)(F)F.O=C(O)C(F)(F)F (stereo not drawn),Percent Effect,"30.3 µM, […]",-44.2%
CN(Cc1ccco1)[C@@H]1CN(C(=O)c2cnccn2)C[C@@H]2CCCO[C@@H]21.O=C(O)C(F)(F)F,Percent Effect,"30 µM, 30.03 µM",-17.24%
COc1cc(N2CCC3(CCN(Cc4csc(C)n4)C3=O)C2)ncn1.O=C(O)C(F)(F)F (stereo not drawn),Percent Effect,"30.3 µM, […]",-84.03%
COCC1COCCC12CCN(S(=O)(=O)c1cccnc1)CC2.O=C(O)C(F)(F)F (stereo not drawn),Percent Effect,"30.3 µM, […]",-13.71%
O=C(COc1ccc2c(c1)CCC2)NS(=O)(=O)c1cccnc1,Percent Effect,10 µM,-70.49%
Cc1ccc(N2CC[C@@H]3[C@@H]2CCN3C(=O)Cc2ccccc2)nn1.O=C(O)C(F)(F)F,Percent Effect,"30.3 µM, […]",-46.46%
O=C(c1cccc(Cn2ccnc2)c1)N1CCCC(n2cccn2)C1 (stereo not drawn),Percent Effect,"30.3 µM, […]",2.699%
Cc1nc(COc2ccc(CNCC3CN(C)CCO3)cc2)cs1 (stereo not drawn),Percent Effect,"30.3 µM, […]",-2.349%
CN1CCOC(CNCc2cccc(OCc3ccccn3)c2)C1 (stereo not drawn),Percent Effect,"30 µM, 30.03 µM",-14.98%
CCN1CCOC(CNCc2ccc(OCc3ccccn3)cc2)C1 (stereo not drawn),Percent Effect,10 µM,-32.81%
CN1CCOC(CNCc2ccc(OCc3ccccn3)cc2)C1 (stereo not drawn),Percent Effect,"30.3 µM, […]",56.06%
same,Percent Effect,"10 mM, 10 mM as filed; unlikely as a test dose",-23.3%
Cc1nc(CNCC2CN(C)CCO2)cs1 (stereo not drawn),Percent Effect,"30.3 µM, […]",3.844%
Cc1ccc(OCc2nc(CNCC3CN(C)CCO3)cs2)cc1 (stereo not drawn),Percent Effect,10 µM,77.03%
Cc1ccc(S(=O)(=O)NCC(C)(C)N)c(F)c1.Cl,Percent Effect,"30 µM, 30.03 µM",-16.31%
Cc1cc(Oc2ccccc2F)nc(C2CCCCN2)n1.Cl.Cl (stereo not drawn),Percent Effect,"30.3 µM, […]",-25.86%
Cc1nn(C)c(N(C)C)c1CNC1CCc2c(Cl)cccc21.Cl (stereo not drawn),Percent Effect,"30.3 µM, […]",17.67%
CN(Cc1cn2c(n1)CN(C(=O)CC1CC1)CC2)Cc1ccco1.O=C(O)C(F)(F)F,Percent Effect,"30 µM, 30.03 µM",13.03%
CC(C)CN1CCCC1c1ccc(C(=O)Nc2cccnc2)s1 (stereo not drawn),Percent Effect,"30.3 µM, […]",100.5%
CCc1nnc(NC(=O)c2ccc(C3CCCN3CC(C)C)s2)s1 (stereo not drawn),Percent Effect,"30.3 µM, […]",-0.9926%
CC(C)CN1CCCC1c1ccc(C(=O)Nc2ccc3[nH]nnc3c2)s1 (stereo not drawn),Percent Effect,"30.3 µM, […]",85.03%
Cc1cnc(NC(=O)c2ccc(C3CCCN3CC(C)C)s2)s1 (stereo not drawn),Percent Effect,"30.3 µM, […]",0.4974%
CC(C)CN1CCCC1c1ccc(C(=O)Nc2cn(C)nn2)s1 (stereo not drawn),Percent Effect,"30.3 µM, […]",0.1891%
CC(C)CN1CCCC1c1ccc(C(=O)Nc2cc[nH]n2)s1 (stereo not drawn),Percent Effect,"30.3 µM, […]",23.5%
COCCN(C)C[C@@H]1CN(C(=O)c2ccc3c(c2)OCO3)C[C@@H]1CO,Percent Effect,"30 µM, 30.03 µM",-13.62%
CC(C)Cc1nc(OCC(N)=O)c(C#N)c2c1CCCC2,Percent Effect,"30 µM, 30.03 µM",-29.84%
CCS(=O)(=O)N1CCN(Cc2ccncc2)c2nc(C)ccc2C1.O=C(O)C(F)(F)F.O=C(O)C(F)(F)F,Percent Effect,"30 µM, 30.03 µM",13.64%
COc1cccc2c1OCC(C(=O)NCc1nc3c(s1)CCCC3)C2 (stereo not drawn),Percent Effect,"30 µM, 30.03 µM",60.51%
COc1cccc2c1OCC(C(=O)NCCc1nc3c(s1)CCC3)C2 (stereo not drawn),Percent Effect,"30 µM, 30.03 µM",-23.46%
COc1ccc2c(c1)OCC(C(=O)NCc1nc3c(s1)CCCC3)C2 (stereo not drawn),Percent Effect,"30 µM, 30.03 µM",-46.37%
Cc1ccc2c(c1)C(NC(=O)N(C)C)CC21CCN(C(C)C)CC1.O=C(O)C(F)(F)F (stereo not drawn),Percent Effect,"30.3 µM, […]",-8.347%
COCCN1CCC2(CC1)CC(NC(=O)C(C)C)c1ccccc1O2.O=C(O)C(F)(F)F (stereo not drawn),Percent Effect,"30.3 µM, […]",3.771%
CC(NCc1ccc(OCC(N)=O)cc1)c1ccc(Cl)c(Cl)c1.Cl (stereo not drawn),Percent Effect,"30.3 µM, […]",16.7%
CC(NCc1ccc(OCC(N)=O)cc1)c1ccc2c(c1)CCCC2 (stereo not drawn),Percent Effect,"30.3 µM, […]",58.39%
CC(NCc1ccc(OCC(N)=O)cc1)c1ccc(Cl)cc1.Cl (stereo not drawn),Percent Effect,"30.3 µM, […]",-11.6%
O=C(O)C(F)(F)F.O=C(O)C(F)(F)F.O=C(O)C(F)(F)F.c1ccc(CN2CCc3nnc(COc4ccccn4)n3CC2)nc1,Percent Effect,"30 µM, 30.03 µM",1.272%
Cc1ccc(CN2CCn3c(C(=O)N(C)C)cnc3C2)s1.O=C(O)C(F)(F)F,Percent Effect,"30 µM, 30.03 µM",-2.366%
CCCn1c(C)c(CC(=O)NC(C)CO)c2c1CC(C)(C)CC2=O (stereo not drawn),Percent Effect,"30 µM, 30.03 µM",-12.97%
CCCn1c(C)c(CC(=O)NC)c2c1CC(C)(C)CC2=O,Percent Effect,"30 µM, 30.03 µM",24.04%
CCCn1c(C)c(CC(=O)N[C@H](C)C(=O)OC)c2c1CC(C)(C)CC2=O,Percent Effect,"30 µM, 30.03 µM",85.29%
Nc1cc(N2CCOCC(Cc3ccc4[nH]ccc4c3)C2)ncn1 (stereo not drawn),Percent Effect,"30.3 µM, […]",67.68%
Cc1cc(N2CCOCC(Cc3ccc4[nH]ccc4c3)C2)ncn1 (stereo not drawn),Percent Effect,"30.3 µM, […]",12.74%
c1cc(N2CCOCC(Cc3ccc4[nH]ccc4c3)C2)ncn1 (stereo not drawn),Percent Effect,"30.3 µM, […]",-4.218%
